Experiment in all cases: DAPPL (digital affinity profiling via proximity ligation, sequencing); 10 mM Tris-HCl pH 7.5, 50 mM NaCl, 1 mM DTT, 4% glycerol, room temperature, 30 min; GST-TFs on glutathione beads, 16-mer random dsDNA library, 0.1% formaldehyde crosslink after washing; high values mean tight binding
One experiment concerns the target T1, FLI1 (Homo sapiens, UniProt Q01543 1-452).
T1 sequence: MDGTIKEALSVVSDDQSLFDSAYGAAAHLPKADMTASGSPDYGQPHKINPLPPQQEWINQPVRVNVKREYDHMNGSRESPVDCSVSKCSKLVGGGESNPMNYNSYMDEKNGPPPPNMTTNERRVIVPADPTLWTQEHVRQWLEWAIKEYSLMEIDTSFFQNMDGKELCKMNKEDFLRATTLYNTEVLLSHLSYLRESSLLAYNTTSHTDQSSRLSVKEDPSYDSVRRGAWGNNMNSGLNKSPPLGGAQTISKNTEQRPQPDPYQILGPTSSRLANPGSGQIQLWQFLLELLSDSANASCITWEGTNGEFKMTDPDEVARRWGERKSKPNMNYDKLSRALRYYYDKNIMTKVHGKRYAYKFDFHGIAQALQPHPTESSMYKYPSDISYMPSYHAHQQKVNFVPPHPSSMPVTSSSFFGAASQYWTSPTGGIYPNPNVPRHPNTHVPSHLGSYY
The settings on record: protein: recombinant; tags: N-terminal GST; dsDNA, one strand shown. An outline of the steps: (§1)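 Binding signal is each hexamer's read frequency for a factor divided by its frequency in the tag-only sample. The factors were GST-fused human transcription factors from yeast, captured on glutathione beads, DNA-barcoded and pooled with that sample. Pools were incubated with 200 nmole of a random double-stranded 16-mer DNA library in Tris/NaCl/DTT/glycerol buffer at room temperature for 30 min, then washed, crosslinked with 0.1% formaldehyde, proximity-ligated with BsaI/T4 ligase (1 h, 37 °C), PCR-amplified and sequenced on an Illumina NextSeq500.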

The next experiment has as its target T2, ELK1 (Homo sapiens, UniProt P19419 1-428).
T2 sequence: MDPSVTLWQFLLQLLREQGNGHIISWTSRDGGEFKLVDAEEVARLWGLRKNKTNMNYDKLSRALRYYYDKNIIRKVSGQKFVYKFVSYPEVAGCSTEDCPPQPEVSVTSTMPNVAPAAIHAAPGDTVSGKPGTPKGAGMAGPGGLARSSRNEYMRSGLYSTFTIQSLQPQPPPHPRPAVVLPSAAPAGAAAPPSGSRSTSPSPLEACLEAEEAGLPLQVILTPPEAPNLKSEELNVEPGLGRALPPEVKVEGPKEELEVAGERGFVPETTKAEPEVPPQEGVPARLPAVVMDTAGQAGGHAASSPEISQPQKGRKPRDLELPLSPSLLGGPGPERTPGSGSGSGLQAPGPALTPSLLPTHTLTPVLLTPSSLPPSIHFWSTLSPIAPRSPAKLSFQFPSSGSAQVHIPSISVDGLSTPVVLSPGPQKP
The settings on record: protein: recombinant; tags: N-terminal GST; dsDNA, one strand shown. An outline of the steps: as §1

The next experiment addresses T3, GABPA (Homo sapiens, UniProt Q06546 1-454).
T3 sequence: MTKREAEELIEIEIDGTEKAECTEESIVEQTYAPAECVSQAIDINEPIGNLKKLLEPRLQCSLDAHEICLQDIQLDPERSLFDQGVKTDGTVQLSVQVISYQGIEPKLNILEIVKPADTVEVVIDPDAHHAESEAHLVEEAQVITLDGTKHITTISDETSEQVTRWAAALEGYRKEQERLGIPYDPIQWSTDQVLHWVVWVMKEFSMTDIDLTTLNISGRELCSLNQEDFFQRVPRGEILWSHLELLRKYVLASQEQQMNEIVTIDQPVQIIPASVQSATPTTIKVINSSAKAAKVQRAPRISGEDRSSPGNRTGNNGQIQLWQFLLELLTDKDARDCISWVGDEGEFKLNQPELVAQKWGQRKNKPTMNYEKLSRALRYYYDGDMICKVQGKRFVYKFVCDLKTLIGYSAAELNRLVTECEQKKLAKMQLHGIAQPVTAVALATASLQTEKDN
To be noted: protein: recombinant; tags: N-terminal GST; dsDNA, one strand shown. The method, boiled down:
as §1

The target in the next experiment is T4, ERG (Homo sapiens, UniProt P11308 1-479).
T4 sequence: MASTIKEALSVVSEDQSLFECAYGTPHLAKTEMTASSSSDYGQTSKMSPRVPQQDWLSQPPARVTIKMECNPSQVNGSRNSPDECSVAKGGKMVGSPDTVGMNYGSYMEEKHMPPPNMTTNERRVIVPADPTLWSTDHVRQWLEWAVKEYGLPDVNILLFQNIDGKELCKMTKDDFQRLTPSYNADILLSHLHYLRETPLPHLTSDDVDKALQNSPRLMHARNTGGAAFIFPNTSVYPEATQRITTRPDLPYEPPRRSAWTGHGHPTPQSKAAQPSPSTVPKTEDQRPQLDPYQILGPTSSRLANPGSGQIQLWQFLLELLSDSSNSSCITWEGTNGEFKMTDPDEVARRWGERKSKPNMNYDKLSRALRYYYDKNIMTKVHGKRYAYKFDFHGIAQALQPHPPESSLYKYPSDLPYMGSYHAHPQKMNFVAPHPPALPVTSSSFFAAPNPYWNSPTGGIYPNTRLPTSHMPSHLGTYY
The settings on record: protein: recombinant; tags: N-terminal GST; dsDNA, one strand shown. The method, boiled down: as §1

Another experiment has as its target ELF1 (Homo sapiens, UniProt P32519 1-619). To be noted: protein: recombinant; tags: N-terminal GST; dsDNA, one strand shown. An outline of the steps: as §1
The next experiment addresses T5, EHF (Homo sapiens, UniProt Q9NZC4 1-300).
T5 sequence: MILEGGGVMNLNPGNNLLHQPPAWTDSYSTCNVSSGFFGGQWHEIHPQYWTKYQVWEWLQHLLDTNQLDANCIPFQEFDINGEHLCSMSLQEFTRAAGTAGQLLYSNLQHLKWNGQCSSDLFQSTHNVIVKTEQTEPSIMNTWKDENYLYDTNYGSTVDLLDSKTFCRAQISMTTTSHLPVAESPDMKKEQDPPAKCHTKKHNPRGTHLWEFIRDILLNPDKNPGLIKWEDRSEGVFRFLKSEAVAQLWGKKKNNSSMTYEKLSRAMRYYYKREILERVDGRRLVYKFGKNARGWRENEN
The settings on record: protein: recombinant; tags: N-terminal GST; dsDNA, one strand shown. The method, boiled down:
as §1

The target in the next experiment is SPI1 (Homo sapiens, UniProt P17947 1-270). The settings on record: protein: recombinant; tags: N-terminal GST; dsDNA, one strand shown. The method, boiled down: as §1
In a further experiment the target is SPIB (Homo sapiens, UniProt Q01892 1-262). To be noted: protein: recombinant; tags: N-terminal GST; dsDNA, one strand shown. The method, boiled down: as §1
The target of another experiment is T6, ELK3 (Homo sapiens, UniProt P41970 1-407).
T6 sequence: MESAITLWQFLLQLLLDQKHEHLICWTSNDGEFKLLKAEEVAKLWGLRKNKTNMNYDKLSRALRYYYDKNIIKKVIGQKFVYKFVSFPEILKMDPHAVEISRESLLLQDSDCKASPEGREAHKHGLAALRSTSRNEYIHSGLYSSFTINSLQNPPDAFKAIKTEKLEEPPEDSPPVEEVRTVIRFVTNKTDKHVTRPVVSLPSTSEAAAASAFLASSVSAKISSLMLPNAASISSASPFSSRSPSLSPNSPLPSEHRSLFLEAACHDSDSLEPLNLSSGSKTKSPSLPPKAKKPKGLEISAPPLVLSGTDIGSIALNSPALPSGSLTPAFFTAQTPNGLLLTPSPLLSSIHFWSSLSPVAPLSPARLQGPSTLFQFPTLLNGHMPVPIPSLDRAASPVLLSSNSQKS
To be noted: protein: recombinant; tags: N-terminal GST; dsDNA, one strand shown. The method, boiled down:
as §1

The target in another experiment is T7, FEV (Homo sapiens, UniProt Q99581 1-238).
T7 sequence: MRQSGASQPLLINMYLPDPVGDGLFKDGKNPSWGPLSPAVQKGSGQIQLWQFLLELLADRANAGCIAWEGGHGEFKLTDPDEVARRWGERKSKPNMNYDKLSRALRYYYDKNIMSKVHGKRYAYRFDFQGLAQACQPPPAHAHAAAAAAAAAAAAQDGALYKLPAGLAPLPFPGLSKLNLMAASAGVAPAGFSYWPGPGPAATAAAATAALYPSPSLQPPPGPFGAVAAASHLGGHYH
The settings on record: protein: recombinant; tags: N-terminal GST; dsDNA, one strand shown. The method, boiled down:
as §1

A further experiment deals with ETV5 (Homo sapiens, UniProt P41161 1-510). The settings on record: protein: recombinant; tags: N-terminal GST; dsDNA, one strand shown. The method, boiled down:
as §1

For another experiment, the target named is HSF1 (Homo sapiens, UniProt Q00613 1-529). The settings on record: protein: recombinant; tags: N-terminal GST; chain copies: 3; dsDNA, one strand shown. An outline of the steps: as §1
Another experiment addresses T8, SPIC (Homo sapiens, UniProt Q8N5J4 1-248).
T8 sequence: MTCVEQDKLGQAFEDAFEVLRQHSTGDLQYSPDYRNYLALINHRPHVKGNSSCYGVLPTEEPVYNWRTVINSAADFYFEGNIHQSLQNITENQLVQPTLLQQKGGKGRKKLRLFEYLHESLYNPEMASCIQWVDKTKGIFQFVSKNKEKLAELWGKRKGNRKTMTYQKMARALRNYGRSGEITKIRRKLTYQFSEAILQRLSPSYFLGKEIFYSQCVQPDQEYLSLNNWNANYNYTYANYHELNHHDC
To be noted: protein: recombinant; tags: N-terminal GST; dsDNA, one strand shown. An outline of the steps:
as §1

The next experiment has as its target ELF4 (Homo sapiens, UniProt Q99607 1-663). The settings on record: protein: recombinant; tags: N-terminal GST; dsDNA, one strand shown. An outline of the steps: as §1
The target in a further experiment is T9, ELK4 (Homo sapiens, UniProt P28324-2 1-405).
T9 sequence: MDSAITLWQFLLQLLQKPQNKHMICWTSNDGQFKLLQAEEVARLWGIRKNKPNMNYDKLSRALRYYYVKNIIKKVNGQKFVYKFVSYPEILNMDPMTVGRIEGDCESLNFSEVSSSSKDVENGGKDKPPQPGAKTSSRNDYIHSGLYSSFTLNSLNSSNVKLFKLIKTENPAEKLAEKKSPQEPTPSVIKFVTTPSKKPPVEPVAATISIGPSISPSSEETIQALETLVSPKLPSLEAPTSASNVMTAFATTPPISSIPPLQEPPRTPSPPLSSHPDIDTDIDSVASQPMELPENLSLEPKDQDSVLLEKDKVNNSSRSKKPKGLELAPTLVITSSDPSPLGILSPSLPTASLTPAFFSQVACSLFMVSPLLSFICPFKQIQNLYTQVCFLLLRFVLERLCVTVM
The settings on record: protein: recombinant; tags: N-terminal GST; dsDNA, one strand shown. An outline of the steps: as §1

A further experiment has as its target T10, ETV2 (Homo sapiens, UniProt O00321 1-342).
T10 sequence: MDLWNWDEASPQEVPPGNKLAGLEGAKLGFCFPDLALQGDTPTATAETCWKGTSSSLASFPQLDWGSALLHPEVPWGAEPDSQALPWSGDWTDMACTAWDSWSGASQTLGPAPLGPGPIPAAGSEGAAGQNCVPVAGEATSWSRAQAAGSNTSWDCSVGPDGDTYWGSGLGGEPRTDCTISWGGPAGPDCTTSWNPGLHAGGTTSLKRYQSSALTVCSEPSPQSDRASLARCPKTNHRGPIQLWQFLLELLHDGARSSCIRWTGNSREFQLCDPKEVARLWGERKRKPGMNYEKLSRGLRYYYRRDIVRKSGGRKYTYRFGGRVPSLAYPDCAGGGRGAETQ
To be noted: protein: recombinant; tags: N-terminal GST; dsDNA, one strand shown. An outline of the steps:
as §1

Another experiment deals with T11, ELF3 (Homo sapiens, UniProt P78545 1-371).
T11 sequence: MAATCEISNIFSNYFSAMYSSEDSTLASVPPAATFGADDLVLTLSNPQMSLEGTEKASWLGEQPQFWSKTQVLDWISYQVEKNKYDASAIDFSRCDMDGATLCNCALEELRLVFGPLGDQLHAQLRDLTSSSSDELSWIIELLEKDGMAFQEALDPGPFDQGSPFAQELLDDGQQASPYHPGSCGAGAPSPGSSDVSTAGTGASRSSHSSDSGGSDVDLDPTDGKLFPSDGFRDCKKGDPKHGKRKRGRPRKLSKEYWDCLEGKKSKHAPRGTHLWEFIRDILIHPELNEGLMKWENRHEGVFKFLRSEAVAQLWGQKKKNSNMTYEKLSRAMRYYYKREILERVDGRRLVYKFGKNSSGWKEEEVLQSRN
The settings on record: protein: recombinant; tags: N-terminal GST; dsDNA, one strand shown. An outline of the steps: as §1

Another experiment concerns the target CRX (Homo sapiens, UniProt O43186 1-299). To be noted: protein: recombinant; tags: N-terminal GST; dsDNA, one strand shown. An outline of the steps:
as §1

Another experiment has as its target ETV1 (Homo sapiens, UniProt P50549 1-477). The settings on record: protein: recombinant; tags: N-terminal GST; dsDNA, one strand shown. An outline of the steps: as §1

One sequence from publication PMC7862700, “An all-to-all approach to the identification of sequence-specific readers for epigenetic DNA modifications on cytosine” can be followed below.

Chain of HSF1 (Q00613 whole entry): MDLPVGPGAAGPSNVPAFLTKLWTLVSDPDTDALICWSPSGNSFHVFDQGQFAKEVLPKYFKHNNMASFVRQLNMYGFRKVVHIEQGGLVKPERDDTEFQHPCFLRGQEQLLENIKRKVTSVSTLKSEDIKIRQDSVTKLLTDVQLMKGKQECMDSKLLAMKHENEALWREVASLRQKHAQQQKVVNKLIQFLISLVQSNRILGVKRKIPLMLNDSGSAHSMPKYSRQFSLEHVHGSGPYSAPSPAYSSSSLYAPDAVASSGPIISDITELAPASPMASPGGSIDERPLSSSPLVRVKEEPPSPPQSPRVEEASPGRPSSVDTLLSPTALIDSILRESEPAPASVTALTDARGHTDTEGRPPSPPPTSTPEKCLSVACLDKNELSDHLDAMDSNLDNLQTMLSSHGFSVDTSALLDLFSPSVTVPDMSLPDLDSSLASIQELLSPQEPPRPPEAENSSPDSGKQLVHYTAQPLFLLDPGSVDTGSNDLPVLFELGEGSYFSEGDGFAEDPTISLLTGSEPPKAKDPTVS
Chain of SPIB (Q01892 whole entry): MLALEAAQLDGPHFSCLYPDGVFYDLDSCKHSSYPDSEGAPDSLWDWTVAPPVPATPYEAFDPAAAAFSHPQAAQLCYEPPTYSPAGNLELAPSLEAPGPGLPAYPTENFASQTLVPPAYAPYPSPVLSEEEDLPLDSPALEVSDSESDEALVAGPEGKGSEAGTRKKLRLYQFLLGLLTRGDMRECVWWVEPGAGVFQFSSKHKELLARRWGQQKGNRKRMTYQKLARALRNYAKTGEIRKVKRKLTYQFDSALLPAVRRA
Chain of ETV1 (P50549 whole entry): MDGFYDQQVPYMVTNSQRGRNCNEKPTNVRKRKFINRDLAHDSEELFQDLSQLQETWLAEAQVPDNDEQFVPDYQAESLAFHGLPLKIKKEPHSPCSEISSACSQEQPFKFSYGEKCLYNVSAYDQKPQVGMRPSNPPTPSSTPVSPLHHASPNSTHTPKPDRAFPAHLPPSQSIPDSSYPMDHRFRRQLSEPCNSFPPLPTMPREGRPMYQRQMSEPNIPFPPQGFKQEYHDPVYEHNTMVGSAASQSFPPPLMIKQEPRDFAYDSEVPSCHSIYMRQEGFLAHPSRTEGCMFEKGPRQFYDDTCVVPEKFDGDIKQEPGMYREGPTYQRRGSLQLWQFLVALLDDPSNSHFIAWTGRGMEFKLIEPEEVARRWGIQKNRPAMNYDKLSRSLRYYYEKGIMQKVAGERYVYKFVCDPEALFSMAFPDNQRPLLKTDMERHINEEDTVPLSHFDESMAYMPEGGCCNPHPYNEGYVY
Chain of CRX (O43186 whole entry): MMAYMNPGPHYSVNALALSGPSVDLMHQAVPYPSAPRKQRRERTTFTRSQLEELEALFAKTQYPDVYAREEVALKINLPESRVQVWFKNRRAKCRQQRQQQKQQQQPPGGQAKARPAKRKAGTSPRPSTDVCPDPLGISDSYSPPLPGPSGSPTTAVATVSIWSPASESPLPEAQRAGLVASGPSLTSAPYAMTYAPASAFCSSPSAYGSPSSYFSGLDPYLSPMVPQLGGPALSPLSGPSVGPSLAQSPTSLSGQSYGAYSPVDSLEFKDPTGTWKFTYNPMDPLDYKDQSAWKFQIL
Chain of ELF4 (Q99607 whole entry): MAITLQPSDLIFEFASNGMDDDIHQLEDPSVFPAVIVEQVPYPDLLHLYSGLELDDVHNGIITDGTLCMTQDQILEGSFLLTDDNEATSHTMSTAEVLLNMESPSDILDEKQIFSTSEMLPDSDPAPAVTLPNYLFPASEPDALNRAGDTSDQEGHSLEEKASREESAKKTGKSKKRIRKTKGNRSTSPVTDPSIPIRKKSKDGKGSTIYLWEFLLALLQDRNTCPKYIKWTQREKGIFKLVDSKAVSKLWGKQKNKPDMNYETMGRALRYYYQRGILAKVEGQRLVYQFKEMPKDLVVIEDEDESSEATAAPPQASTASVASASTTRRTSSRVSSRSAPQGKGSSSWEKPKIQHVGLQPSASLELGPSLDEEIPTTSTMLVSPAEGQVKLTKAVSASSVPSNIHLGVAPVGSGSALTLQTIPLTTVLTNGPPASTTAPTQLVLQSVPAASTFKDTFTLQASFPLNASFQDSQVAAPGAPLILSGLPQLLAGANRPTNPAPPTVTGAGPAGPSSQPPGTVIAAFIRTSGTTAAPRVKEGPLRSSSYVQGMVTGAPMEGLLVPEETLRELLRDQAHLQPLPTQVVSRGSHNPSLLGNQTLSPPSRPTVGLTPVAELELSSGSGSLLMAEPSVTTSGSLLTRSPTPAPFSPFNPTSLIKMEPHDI
Chain of ETV5 (P41161 whole entry): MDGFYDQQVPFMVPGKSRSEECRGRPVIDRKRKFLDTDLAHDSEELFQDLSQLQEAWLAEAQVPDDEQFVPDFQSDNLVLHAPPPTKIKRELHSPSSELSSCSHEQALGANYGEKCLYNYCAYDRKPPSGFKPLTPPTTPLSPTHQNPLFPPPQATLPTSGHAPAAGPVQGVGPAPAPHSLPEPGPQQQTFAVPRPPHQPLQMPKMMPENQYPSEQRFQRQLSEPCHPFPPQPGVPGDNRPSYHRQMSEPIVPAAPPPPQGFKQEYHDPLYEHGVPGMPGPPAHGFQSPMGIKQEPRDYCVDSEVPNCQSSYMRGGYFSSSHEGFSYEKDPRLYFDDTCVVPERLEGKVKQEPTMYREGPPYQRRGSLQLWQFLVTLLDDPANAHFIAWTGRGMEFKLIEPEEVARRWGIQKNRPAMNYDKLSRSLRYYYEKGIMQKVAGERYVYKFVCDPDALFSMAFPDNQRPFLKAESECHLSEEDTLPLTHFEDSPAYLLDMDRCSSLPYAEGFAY
Chain of ELF1 (P32519 whole entry): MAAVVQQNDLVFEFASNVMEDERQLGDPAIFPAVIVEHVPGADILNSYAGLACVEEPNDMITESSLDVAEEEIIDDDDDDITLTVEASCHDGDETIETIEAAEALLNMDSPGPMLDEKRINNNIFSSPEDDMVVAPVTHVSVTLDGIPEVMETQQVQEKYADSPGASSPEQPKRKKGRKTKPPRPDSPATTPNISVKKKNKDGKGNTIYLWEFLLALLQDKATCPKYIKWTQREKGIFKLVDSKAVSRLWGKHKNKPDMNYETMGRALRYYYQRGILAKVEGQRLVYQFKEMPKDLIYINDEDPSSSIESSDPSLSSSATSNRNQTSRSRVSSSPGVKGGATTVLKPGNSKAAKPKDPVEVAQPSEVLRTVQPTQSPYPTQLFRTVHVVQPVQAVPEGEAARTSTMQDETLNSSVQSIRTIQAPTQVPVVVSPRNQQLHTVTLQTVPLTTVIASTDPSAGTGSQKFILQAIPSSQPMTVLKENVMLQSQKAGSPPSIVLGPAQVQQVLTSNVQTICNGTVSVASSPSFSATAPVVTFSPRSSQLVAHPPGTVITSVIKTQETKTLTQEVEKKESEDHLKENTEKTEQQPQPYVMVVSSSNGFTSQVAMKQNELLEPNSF

For ATATTG, the binding signal in the experiment with FLI1 is 1.25 fold enrichment (6-mer frequency, TF over GST control); with ELK1, 1.31 fold enrichment (6-mer frequency, TF over GST control); in the experiment with GABPA, 1.32 fold enrichment (6-mer frequency, TF over GST control); with ERG it was 1.25 fold enrichment (6-mer frequency, TF over GST control); with ELF1, 1.31 fold enrichment (6-mer frequency, TF over GST control); with EHF, 1.3 fold enrichment (6-mer frequency, TF over GST control). For the same sequence, the binding signal in the experiment with SPI1 is 1.28 fold enrichment (6-mer frequency, TF over GST control); with SPIB it was 1.28 fold enrichment (6-mer frequency, TF over GST control); in the experiment with ELK3 it was 1.29 fold enrichment (6-mer frequency, TF over GST control); in the experiment with FEV, 1.33 fold enrichment (6-mer frequency, TF over GST control); with ETV5, 1.37 fold enrichment (6-mer frequency, TF over GST control); in the experiment with HSF1, 1.19 fold enrichment (6-mer frequency, TF over GST control). The binding signal is 1.41 fold enrichment (6-mer frequency, TF over GST control) in the experiment with SPIC; 1.37 fold enrichment (6-mer frequency, TF over GST control) with ELF4; 1.24 fold enrichment (6-mer frequency, TF over GST control) in the experiment with ELK4; 1.48 fold enrichment (6-mer frequency, TF over GST control) with ETV2; 1.25 fold enrichment (6-mer frequency, TF over GST control) with ELF3; 1.28 fold enrichment (6-mer frequency, TF over GST control) with CRX. The binding signal with ETV1 was 1.32 fold enrichment (6-mer frequency, TF over GST control).
